Laboratory results reported in PubChem BioAssay (NCATS).
Records with an inconclusive call do not appear. Activity calls are given as the source filed them. Calls come from the whole dose curve; as a rule, active = well fitted inhibition curve with a large enough effect; inconclusive = small, poorly fitted or top-dose-only effect; inactive = flat fitted curve, though single readings scatter.

Key:
Assay in all cases: qHTS profiling for inhibitors of Plasmodium falciparum proliferation (AID 504749); note: nearly all actives have a fitted effect of over 60% in size
Details in all cases: P. falciparum in erythrocytes, SYBR Green DNA, 72 h; series mostly up to 12.8 µM
CP256 = tested on: CP256
Procedure, shortened: (§1)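 Parasite proliferation within erythrocytes, 72 h exposure. Endpoint: SYBR Green I fluorescence after overnight lysis at room temperature. Controls: 0.29 uM artemisinin, DMSO.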

CP260 = tested on: CP260
Procedure, shortened: as §1

CP262 = tested on: CP262
Procedure, shortened: as §1

CP265 = tested on: CP265
Procedure, shortened: as §1

CP266 = tested on: CP266
Procedure, shortened: as §1

CP268 = tested on: CP268
Procedure, shortened: as §1

CP269 = tested on: CP269
Procedure, shortened: as §1

CP286 = tested on: CP286
Procedure, shortened: as §1

CP291 = tested on: CP291
Procedure, shortened: as §1

CP297 = tested on: CP297
Procedure, shortened: as §1

CP305 = tested on: CP305
Procedure, shortened: as §1

CP315 = tested on: CP315
Procedure, shortened: as §1

CP325 = tested on: CP325
Procedure, shortened: as §1

CP329 = tested on: CP329
Procedure, shortened: as §1

CP335 = tested on: CP335
Procedure, shortened: as §1

DFO2036 = tested on: DFO2036
Procedure, shortened: as §1

DIV14 = tested on: DIV14
Procedure, shortened: as §1

DIV17 = tested on: DIV17
Procedure, shortened: as §1

DIV30 = tested on: DIV30
Procedure, shortened: as §1

Dd2 = tested on: Dd2
Procedure, shortened: as §1

ECU = tested on: ECU
Procedure, shortened: as §1

FAB9 = tested on: FAB9
Procedure, shortened: as §1

GB4 = tested on: GB4
Procedure, shortened: as §1

HB3 = tested on: HB3
Procedure, shortened: as §1

ICS = tested on: ICS
Procedure, shortened: as §1

JCK = tested on: JCK
Procedure, shortened: as §1

N140 = tested on: N140
Procedure, shortened: as §1

P93_24 = tested on: P93_24
Procedure, shortened: as §1

P94_40 = tested on: P94_40
Procedure, shortened: as §1

PAD = tested on: PAD
Procedure, shortened: as §1

PC15 = tested on: PC15
Procedure, shortened: as §1

PC26 = tested on: PC26
Procedure, shortened: as §1

SC27B = tested on: SC27B
Procedure, shortened: as §1

TAB109 = tested on: TAB109
Procedure, shortened: as §1

TAB113 = tested on: TAB113
Procedure, shortened: as §1

TAB165 = tested on: TAB165
Procedure, shortened: as §1

W2 = tested on: W2
Procedure, shortened: as §1

Measured: Potency

NS(=O)(=O)c1cc2c(cc1Cl)N[C@@H](CC1CCCC1)NS2(=O)=O
inactive: all assays above
